Screening results: PubChem, several laboratories
CASP6 VEID inh = human caspase-6 inhibitors, primary screen, biochemical, VEID-R110 fluorescence, single point, set 2; P55212; purified caspase-6, Z-VEID-R110 cleavage fluorescence; inhibition, % at 12.5 µM; 350,000 compounds, 0.53% hits;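 active means mean inhibition across replicates at least about 35%, with every replicate also reaching that limit, limit read from the data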;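 further: 0% = median of neutral control wells and 100% = no fluorescence left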
LEDGF integ inh = blockers of LEDGF/p75-dependent integrase strand transfer – biochemical, TR-FRET, high throughput, primary screen; 370,000 compounds, 0.64% hits; AID 743269, 2014; TR-FRET IN-LEDGF/p75 DNA integration, Eu/Cy5; inhibition, % at 3.7 µM; HIV-1 integrase (with human LEDGF/p75);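 active means inhibition above the screen-wide mean plus 3 SD, cut at about 13% in these data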;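 further: signal is the Cy5 over europium emission ratio at 671 and 618 nm; 0% = plate median of compound wells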
MBD2 DNA inh = inhibitors of MBD2 binding to methylated DNA, primary screen, biochemical, TR-FRET, DNA-binding domain, human | Methyl-CpG-binding domain protein 2 (Homo sapiens), Q9UBB5 | MBD2 binding to methylated oligonucleotide | inhibition, % at 4.4 µM | 370,000 compounds, 0.31% hits | AID 686964, 2013; in the data active means inhibition above about 13%
UHRF1 MBD2 ctr = UHRF1 methylated DNA binding inhibitors, primary screen, counter-screen for MBD2 inhibitor project, biochemical, TR-FRET, human UHRF1, single concentration | E3 ubiquitin-protein ligase UHRF1 (Homo sapiens), Q96T88 | UHRF1 binding to methylated oligo | inhibition, % at 4.4 µM | 370,000 compounds, 0.75% hits | AID 687016, 2013; in the data active means inhibition above about 21%;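 further: UHRF1 SRA domain binding a hemimethylated CpG hairpin DNA probe; 0% = median of test compound wells and 100% = reference inhibitor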
Target sequence (Q96T88 whole entry, looked up, the tested form may be a part): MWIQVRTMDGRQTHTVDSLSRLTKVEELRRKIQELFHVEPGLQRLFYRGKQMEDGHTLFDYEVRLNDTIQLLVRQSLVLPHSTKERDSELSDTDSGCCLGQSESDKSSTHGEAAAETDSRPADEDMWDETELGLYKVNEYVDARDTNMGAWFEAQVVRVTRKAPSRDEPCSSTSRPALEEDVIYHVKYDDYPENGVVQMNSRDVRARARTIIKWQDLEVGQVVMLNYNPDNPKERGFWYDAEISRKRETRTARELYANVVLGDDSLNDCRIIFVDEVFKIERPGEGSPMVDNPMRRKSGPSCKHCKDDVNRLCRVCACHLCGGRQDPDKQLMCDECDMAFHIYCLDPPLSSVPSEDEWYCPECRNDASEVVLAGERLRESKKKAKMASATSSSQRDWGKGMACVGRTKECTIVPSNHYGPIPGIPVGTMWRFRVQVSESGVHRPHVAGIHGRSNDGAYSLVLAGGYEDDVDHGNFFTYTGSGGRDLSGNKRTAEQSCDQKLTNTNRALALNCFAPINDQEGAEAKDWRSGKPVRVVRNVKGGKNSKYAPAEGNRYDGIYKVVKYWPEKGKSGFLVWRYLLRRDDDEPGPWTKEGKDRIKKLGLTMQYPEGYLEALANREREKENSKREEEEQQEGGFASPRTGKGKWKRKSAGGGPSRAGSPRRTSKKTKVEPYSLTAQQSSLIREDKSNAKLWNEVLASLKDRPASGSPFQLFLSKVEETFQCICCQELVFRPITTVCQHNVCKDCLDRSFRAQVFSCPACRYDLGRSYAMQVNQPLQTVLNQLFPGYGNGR
The depositor's hits bear a star; / = no result shown. Sampled rows, rich in hits. Any-hit rate of the full collection: about 1.4%.

SMILES	CASP6 VEID inh	LEDGF integ inh	MBD2 DNA inh	UHRF1 MBD2 ctr
CCCc1nc2ccc(Cl)cn2c1Cc1ccccc1OC	-6.7	4.1	4.7	17.8
C[C@H]1CN([C@@H](C)CO)C(=O)Cc2cc(NC(=O)c3ccncc3)ccc2O[C@@H]1CN(C)Cc1ccc(C(=O)O)cc1	2.4	/	/	/
CC=Cc1ccc2n(c1=O)C[C@H]1[C@H](CO)[C@@H](C(=O)N(C)C)[C@@H]2N1C(=O)c1ccccc1 (mixture of isomers)	0.5	/	/	/
NCC12CC3CC(C1)CC(c1ccc(Cl)cc1)(C3)C2	-7.1	-4.2	4.8	21.1*
CC(=O)[C@@H]1[C@@H]2C(=O)N(Cc3ccccc3)C(=O)[C@@H]2C2c3ccccc3C=CN21 (some centres not stated)	60.9*	1.5	-6.7	-9.6
COc1ccc(CN2C[C@H](C)[C@H](OC)CN(C)C(=O)c3cc(NC(=O)c4nc5ccccc5s4)ccc3OC[C@@H]2C)cc1	0.0	/	/	/
Cc1ccc(S(=O)(=O)N2CCOCC2)cc1NC(=O)CNCc1ccccn1	-4.8	-3.4	0.3	27.2*
COc1cc(-c2cccc([C@H]3[C@@H]4C=CC[C@@H](C)[C@@H]4C(=O)N3Cc3ccccc3)c2)cc(OC)c1OC	-0.5	0.6	6.3	45.5*
CN1C(=O)c2cc(NC(=O)Cc3ccccc3)ccc2OC[C@H]2O[C@@H](CC(=O)O)CC[C@@H]21	3.2	/	/	/
O=C(O)C1C2C=CC(C2)C1C(=O)NCc1cccs1 (configuration not stated)	45.2*	-3.5	-0.9	1.9
O=C(N/N=C/c1ccc(-c2ccccc2C(=O)O)o1)c1cccs1	/	4.8	-1.6	23.4*
O=C(NCC(c1ccco1)N1CCc2ccccc21)c1ccc([N+](=O)[O-])cc1 (configuration not stated)	71.9*	-1.8	-3.6	-0.2
Cc1c(C(=O)OCC(=O)N(CC(C)C)c2c(N)n(Cc3ccccc3)c(=O)[nH]c2=O)oc2ccccc12	46.0*	-5.0	-3.7	-0.8
O=C(CSc1nc2ccccc2c(=O)[nH]1)Nc1ccc(N2CCOCC2)cc1	58.0*	-1.3	-1.9	2.7
O=C(CCSc1ccccc1)Nc1nnc(-c2cccs2)o1	0.6	8.8	-3.7	-0.6
C[C@H](CO)N1C[C@H](C)[C@@H](CN(C)C(=O)Nc2ccc(C(F)(F)F)cc2)Oc2ncc(/C=C/c3ccccc3)cc2C1=O	47.7*	/	/	/
Cc1cccc(Nc2ncnc3onc(-c4ccc(F)cc4)c23)c1C	0.1	-0.4	-5.4	-1.0
CCC(=O)N(C)C[C@H]1Oc2ncc(C3=CCCC3)cc2C(=O)N([C@H](C)CO)C[C@@H]1C	0.9	/	/	/
C[C@@H]1CN([C@@H](C)CO)C(=O)c2cccc(NC(=O)c3ccncc3)c2O[C@@H]1CN(C)S(=O)(=O)c1cccs1	2.9	/	/	/
CC(C)NC(=O)N(C)C[C@H]1Oc2c(NC(=O)c3cnccn3)cccc2C(=O)N([C@H](C)CO)C[C@H]1C	-0.7	/	/	/
COc1ccc(NC(=O)N(C)C[C@H]2OCCCC[C@@H](C)Oc3ccc(NS(=O)(=O)c4cn(C)cn4)cc3C(=O)N([C@@H](C)CO)C[C@H]2C)cc1	0.1	/	/	/
CC1CCN(Cc2nnnn2CCCC(=O)NC(c2ccccn2)C(F)(F)F)CC1 (configuration not stated)	-2.0	28.4*	-5.8	-1.6
Cc1oc(-c2ccc(F)cc2)cc1-c1nn2c(-c3ccco3)nnc2s1	56.9*	4.9	-0.4	-0.2
C[C@@H]1CN([C@@H](C)CO)C(=O)CCCn2cc(nn2)CO[C@@H]1CN(C)Cc1ccccc1	-2.0	/	/	/
CCc1ccccc1NC(=O)c1cccc(NC(=O)/C=C/c2ccco2)c1	/	4.6	-1.5	-2.8
SMILES	CASP6 VEID inh	LEDGF integ inh	MBD2 DNA inh	UHRF1 MBD2 ctr
CCc1ccc(NC(=O)c2cccc(NC3=NC4CS(=O)(=O)CC4S3)c2)cc1 (configuration not stated)	-0.3	0.1	-0.8	26.6*
O=C(CNC(=O)c1ccc(Cl)cc1)OCc1nc2ccccc2s1	1.9	-1.0	3.9	25.2*
COc1cc(/C=N/N=C2/C(=O)Nc3ccccc32)ccc1O	/	-5.8	-2.7	-13.3
CCC(=O)Nc1ccc2c(c1)C(=O)N(C)C[C@@H](OC)[C@H](C)CN(Cc1cccnc1)[C@H](C)CO2	-0.7	/	/	/
CCN1CCN(Cc2ccc(NC(=O)c3ccc(C)c(NC(=O)c4nccn4C)c3)cc2C(F)(F)F)CC1	-8.2	3.8	7.7	2.6
COCCNC(=O)C[C@H]1C[C@@H]2c3cc(NC(=O)NC4CCCC4)ccc3O[C@@H]2[C@@H](CO)O1	0.5	/	/	/
Cc1cccc(C)c1NC(=O)C(C1CC1)n1c(=O)c(-c2ccco2)nc2ccccc21 (configuration not stated)	35.8*	1.0	2.8	-5.0
COc1ccc(COC(=O)N/C=C/c2ccco2)cc1	17.5	-0.1	-2.4	-1.2
CC1CC(C)CN(S(=O)(=O)N2CCCC(C(=O)NCc3ccccc3Cl)C2)C1 (configuration not stated)	1.5	1.2	10.1	22.0*
COc1cc(/C=N/NC(=O)c2cc(C3CC3)[nH]n2)ccc1O	0.8	-2.3	-2.2	3.1
Cc1cc(NC(=O)CSc2nc(-c3cccs3)cc(C(F)(F)F)n2)no1	/	-3.1	-1.4	2.3
COC(=O)[C@H]1[C@H](CO)[C@H]2Cn3c(cccc3=O)[C@H]2N1CC1CCCC1	0.1	/	/	/
COc1ccccc1CNC(=O)C1CCN(S(=O)(=O)c2ccc3c(c2)CC(C)N3C(C)=O)CC1 (configuration not stated)	3.2	0.4	-6.0	0.1
Cc1ccnc2nc(C(=O)Nc3ccc4c(c3)OCO4)nn12	/	1.6	10.2	23.0*
CNC(=O)c1cccc2cccc(Sc3ccccc3C(=O)O)c12	-0.7	-0.4	-3.1	29.0*
COc1cc(/C=C2\SC(=S)N(CC(=O)O)C2=O)ccc1OS(=O)(=O)c1ccc(C)cc1	40.9*	-0.6	3.3	25.9*
Cc1ccc([N+](=O)[O-])cc1NC(=O)c1cccnc1	0.0	-5.2	5.0	38.8*
COc1ccc(C(=O)C2CCCN(C(=O)c3c4c(nn3C)CCCC4)C2)cc1F (configuration not stated)	-1.6	-4.4	1.6	39.0*
CCCNC(=O)N1CC2(CCN(S(=O)(=O)c3cccc(OC)c3)CC2)c2c(n(C)c3cc(OC)ccc23)[C@H]1CO	4.4	/	/	/
CCCCNc1nc(NCc2ccccc2)nc2ccccc12	44.4*	3.3	9.3	10.8
CCS(=O)(=O)N1Cc2ccccc2CC1C(=O)Nc1cccc(C)c1 (configuration not stated)	1.9	-11.2	3.6	49.9*
O=C(C1CC1)N1[C@H](CO)[C@@H]2c3ccccc3N(S(=O)(=O)c3ccccc3)C[C@@H]21	-3.1	/	/	/
O=C(OCc1ccccc1)N1CCCC2CC1c1ccccc12 (configuration not stated)	53.8*	0.4	-5.7	-3.9
Cc1ccc(Cl)cc1N1CCN(S(=O)(=O)c2ccc3c(c2)NC(=O)C(C)C(=O)N3)CC1 (configuration not stated)	-1.9	-0.6	-2.0	95.6*
Cc1cc[n+](-c2[nH]c(=O)sc2/C=N/NC([S-])=Nc2ccccc2)cc1	41.0*	-1.9	-3.1	-7.3
Cc1ccc(C)c(NC(=O)CN(C)S(=O)(=O)c2cccc3cccnc23)c1	-3.6	-2.1	13.1	26.6*
COc1ccc2c3c(n(C)c2c1)[C@@H](CO)N(C(=O)Nc1ccc(F)cc1)CC31CCN(S(=O)(=O)c2cccs2)CC1	1.6	/	/	/
